Laboratory results published in the supplement of paper PMC7411054.
Counter-ions that a name gives are not always drawn.

How the values were obtained:
Details in all cases: treatment time: 24 h
A549-ACTB-RAB5A [1] = experiment: lowest phenotypically active concentration; higher = less potent
How it was run: (§1)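 Fifteen reporter lines derived from A549, HepG2 and WPMY1 cells by gene editing, carrying BFP for segmentation plus GFP and RFP/FusionRed markers, were exposed to 0.3, 1, 3 or 9 µM for 24 h in four wells each and imaged live. Live-cell features from each well were normalised to solvent control wells. A well set counted as deviating when ≥3 of 4 wells lay beyond the 95th percentile of control Euclidean distances, and as reproducible when the median replicate Pearson correlation exceeded the 95th percentile of non-replicates. Phenotypic activity was assigned only when both criteria were met.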

A549-GM130-SQSTM1 [2] = experiment: as above
How it was run: as §1

A549-ACTB-RAB5A [3] = experiment: phenotypically active (imaging signature differs from DMSO and reproducible) at any of 0.3-9 uM (binary (1 = active, 0 = inactive)); higher = active
How it was run: as §1

A549-CANX-COX4 = experiment: as above
How it was run: as §1

A549-GM130-SQSTM1 [4] = experiment: as above
How it was run: as §1

A549-TP53BP1-CLTA = experiment: as above
How it was run: as §1

A549-TUBA1B-RELA [5] = experiment: as above
How it was run: as §1

HepG2-ACTB-RAB5A [6] = experiment: as above
How it was run: as §1

HepG2-CANX-COX4 = experiment: as above
How it was run: as §1

HepG2-GM130-SQSTM1 = experiment: as above
How it was run: as §1

HepG2-TP53BP1-CLTA [7] = experiment: as above
How it was run: as §1

HepG2-TUBA1B-RELA = experiment: as above
How it was run: as §1

WPMY1-ACTB-RAB5A = experiment: as above
How it was run: as §1

WPMY1-CANX-COX4 = experiment: as above
How it was run: as §1

WPMY1-GM130-SQSTM1 = experiment: as above
How it was run: as §1

WPMY1-TP53BP1-CLTA = experiment: as above
How it was run: as §1

WPMY1-TUBA1B-RELA = experiment: as above
How it was run: as §1

A549-TUBA1B-RELA [8] = experiment: lowest phenotypically active concentration; higher = less potent
How it was run: as §1

HepG2-TP53BP1-CLTA [9] = experiment: as above
How it was run: as §1

HepG2-ACTB-RAB5A [10] = experiment: as above
How it was run: as §1

Compound | lowest phenotypically active concentration (A549-ACTB-RAB5A [1]) [µM] | lowest phenotypically active concentration (A549-GM130-SQSTM1 [2]) [µM] | phenotypically active (A549-ACTB-RAB5A [3]) | phenotypically active (A549-CANX-COX4) | phenotypically active (A549-GM130-SQSTM1 [4]) | phenotypically active (A549-TP53BP1-CLTA) | phenotypically active (A549-TUBA1B-RELA [5]) | phenotypically active (HepG2-ACTB-RAB5A [6]) | phenotypically active (HepG2-CANX-COX4) | phenotypically active (HepG2-GM130-SQSTM1) | phenotypically active (HepG2-TP53BP1-CLTA [7]) | phenotypically active (HepG2-TUBA1B-RELA) | phenotypically active (WPMY1-ACTB-RAB5A) | phenotypically active (WPMY1-CANX-COX4) | phenotypically active (WPMY1-GM130-SQSTM1) | phenotypically active (WPMY1-TP53BP1-CLTA) | phenotypically active (WPMY1-TUBA1B-RELA) | lowest phenotypically active concentration (A549-TUBA1B-RELA [8]) [µM] | lowest phenotypically active concentration (HepG2-TP53BP1-CLTA [9]) [µM] | lowest phenotypically active concentration (HepG2-ACTB-RAB5A [10]) [µM]
CC#CC(=O)N1CCC[C@H]1c1nc(-c2ccc(C(=O)Nc3ccccn3)cc2)c2c(N)nccn12 [acalabrutinib] | 9 | 9 | 1 (active) | 0 (inactive) | 1 (active) | 0 (inactive) | 0 (inactive) | 0 (inactive) | 0 (inactive) | 0 (inactive) | 0 (inactive) | 0 (inactive) | 0 (inactive) | 0 (inactive) | 0 (inactive) | 0 (inactive) | 0 (inactive) |  |  | 
Cn1cc(C2=C(c3ccc(Cl)cc3Cl)C(=O)NC2=O)c2ccccc21 | 1 | ≤ 0.3 | 1 (active) | 0 (inactive) | 1 (active) | 1 (active) | 1 (active) | 0 (inactive) | 0 (inactive) | 1 (active) | 1 (active) | 0 (inactive) | 0 (inactive) | 1 (active) | 1 (active) | 1 (active) | 0 (inactive) | 1 | ≤ 0.3 | 
O=C([C@H](Cc1cccc(C(F)(F)F)c1)NS(=O)(=O)c1cc(F)c2c(c1)CCNC2)N1CCCC1 [(S)-PFI 2 hydrochloride] | 9 | 9 | 1 (active) | 0 (inactive) | 1 (active) | 0 (inactive) | 0 (inactive) | 0 (inactive) | 0 (inactive) | 0 (inactive) | 0 (inactive) | 0 (inactive) | 0 (inactive) | 0 (inactive) | 0 (inactive) | 0 (inactive) | 0 (inactive) |  |  | 
O=C([C@@H](Cc1cccc(C(F)(F)F)c1)NS(=O)(=O)c1cc(F)c2c(c1)CCNC2)N1CCCC1 [(R)-PFI 2 hydrochloride] | 9 | 9 | 1 (active) | 0 (inactive) | 1 (active) | 0 (inactive) | 1 (active) | 0 (inactive) | 0 (inactive) | 0 (inactive) | 0 (inactive) | 0 (inactive) | 0 (inactive) | 0 (inactive) | 0 (inactive) | 0 (inactive) | 0 (inactive) | 9 |  | 
NC(=O)c1cccc(-c2cc(Nc3ccc(OC(F)(F)F)cc3)ncn2)c1 | 9 | 9 | 1 (active) | 0 (inactive) | 1 (active) | 1 (active) | 1 (active) | 0 (inactive) | 0 (inactive) | 1 (active) | 0 (inactive) | 0 (inactive) | 1 (active) | 0 (inactive) | 1 (active) | 1 (active) | 0 (inactive) | 9 |  | 
Cc1noc(C)c1Cn1cc(C#N)c2cc(Oc3ccc(NC(=O)[C@@H]4CCCN4)cc3)ccc21 | 9 | 9 | 1 (active) | 0 (inactive) | 1 (active) | 1 (active) | 1 (active) | 0 (inactive) | 0 (inactive) | 1 (active) | 1 (active) | 1 (active) | 1 (active) | 1 (active) | 1 (active) | 1 (active) | 1 (active) | 9 | 9 | 
Clc1ccccc1C(c1ccccc1)(c1ccccc1)n1ccnc1 [Clotrimazole] | 9 | 9 | 1 (active) | 0 (inactive) | 1 (active) | 1 (active) | 0 (inactive) | 1 (active) | 1 (active) | 0 (inactive) | 0 (inactive) | 0 (inactive) | 0 (inactive) | 1 (active) | 1 (active) | 0 (inactive) | 0 (inactive) |  |  | 9
Cc1noc(C)c1-c1ccc2c(c1)nc(CCc1ccc(OCCCN(C)C)cc1)n2CCN1CCOCC1 | 9 | 3 | 1 (active) | 0 (inactive) | 1 (active) | 1 (active) | 1 (active) | 1 (active) | 1 (active) | 1 (active) | 1 (active) | 1 (active) | 1 (active) | 1 (active) | 1 (active) | 1 (active) | 1 (active) | 3 | 9 | 9
C[C@]1(O)C[C@@H](c2nc(-c3ccc4ccc(-c5ccccc5)nc4c3)c3c(N)nccn32)C1 [linsitinib] | 1 | ≤ 0.3 | 1 (active) | 0 (inactive) | 1 (active) | 1 (active) | 1 (active) | 1 (active) | 1 (active) | 1 (active) | 1 (active) | 1 (active) | 1 (active) | 1 (active) | 1 (active) | 1 (active) | 0 (inactive) | 3 | 9 | 9
CN1[C@@H]2CC[C@H]1C[C@@H](OC(c1ccccc1)c1ccccc1)C2 [benztropine] | 9 | 9 | 1 (active) | 0 (inactive) | 1 (active) | 1 (active) | 1 (active) | 1 (active) | 1 (active) | 0 (inactive) | 1 (active) | 1 (active) | 0 (inactive) | 1 (active) | 1 (active) | 0 (inactive) | 1 (active) | 9 | 9 | 9
CSc1ccc2c(c1)N(CCC1CCCCN1C)c1ccccc1S2 (stereo unspecified) [thioridazine] | 3 | 3 | 1 (active) | 0 (inactive) | 1 (active) | 1 (active) | 1 (active) | 1 (active) | 1 (active) | 1 (active) | 1 (active) | 1 (active) | 1 (active) | 1 (active) | 1 (active) | 1 (active) | 1 (active) | 3 | 9 | 9
